In PubChem BioAssay (NCATS):
Inconclusive results are not listed. Active and inactive are the calls of the source. Calls follow the shape of the dose curve; as a rule, active = well fitted inhibition curve with a large enough effect; inconclusive = small, poorly fitted or top-dose-only effect; inactive = flat fitted curve, though single readings scatter.

Experiment: qHTS for Inhibitors of Plasmodium falciparum (HB3) proliferation (AID 504318); also: nearly all actives have a fitted effect of over 60% in size;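 as to activity change, negative = inhibition: 0% = DMSO vehicle and -100% = artemisinin control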
Conditions: P. falciparum HB3 in erythrocytes, SYBR Green DNA, 72 h; series mostly up to 7.21 µM; activity change, negative = inhibition: at the top concentration
Description: Plasmodium falciparum is a virulent malarial parasite that kills 1-2 million people worldwide each year. Malaria not only inflicts tremendous suffering and morbidity on the human population, but has dramatically influenced the course of civilization with profound sociological and economic implications (Shah, S. 2010). Transmitted by mosquitoes, the sporozoite form of the parasite enters the blood stream to infect hepatocytes, where they become merozoites that infect red blood cells (erythrocytes). Within erythrocytes, merozoites begin a […] cycle of growth and division, after which the parasite is released to infect new red blood cells. Gametocytes, which form within erythrocytes as well, circulate in the bloodstream and are ingested by the mosquito, thereby completing the life cycle (see CDC website). To profile malarial lines for differential chemical responses and to identify inhibitors of malarial growth, an assay that measures P. falciparum growth and replication within erythrocytes was employed. This assay uses a DNA binding fluorescent dye (SYBR Green) to detect parasite DNA following cell lysis. Because mature erythrocytes lack DNA, only Plasmodium-derived DNA is detected. The P. falciparum line cp250, derived from a malarial isolate from Cambodia, (Mu, J., et al. 2010) was added to the panel of lines, Dd2, HB3, 7G8 and GB4 in this study. Laboratory of Assay Development and Screening Technology [ADST] and NIH Chemical Genomics Center [NCGC] Boston University, Chemistry Department, Center for Chemical Methodology and Library Development [CMLD-BU] NIH National Institute of Allergy and Infectious Diseases [NIAID]
ADST Assay Protocol Summary: The 1536-well SYBR Green viability assay was based on the method of Bennett et al (2004) and described previously in 1536-well format (Yuan J., et al. 2009). For screening 3 ul culture medium was dispensed into 1536 well black clear bottom plates (Aurora Biotechnologies) using a Multidrop Combi (Thermo Fisher Scientific Inc.), 23 nL compounds in DMSO were added by a pin transfer (Cleveland, P.H. and Koutz, P.J, 2005) using a pin tool-based delivery system (Kalypsys), and 5 ul of erythrocytes infected with P. falciparum one of five lines (cp250, Dd2, HB3, 7G8 or GB4, 0.3% parasitemia, 2.5% hematocrit final concentration) were added. The plates were incubated at 37C in a humidified incubator in 5% CO2 for 72 h, and 2 ul lysis buffer (20 mM Tris HCl, 10 mM EDTA, 0.16% saponin, 1.6% triton X, 10X SYBR Green I (supplied as 10,000X final concentration by Invitrogen) was added to each well. The plates were mixed for 25 sec with gentle shaking and incubated overnight at room temperature in the dark. The following morning, fluorescence intensity at 485(14) nm excitation and 535(25) nm emission wavelengths was measured on an EnVision (Perkin Elmer) plate reader. Plate reads were normalized relative to the control inhibitor (0.29 uM artemisinin) and vehicle (DMSO) wells present on each plate and then corrected by an algorithm using vehicle-only control plates at the beginning and end of the compound plate stack. References Shah, S. (2010). The Fever: how malaria has ruled humankind for 500,000 years. New York, Sarah Crichton Books. CDC web site, http://www.cdc.gov/malaria/about/biology/index.html Mu, J., Myers, R.A., Jiang, H., Liu, S., Ricklefs, S., Waisberg, M., Chotivanich, K., Wilairatana, P., Krudsood, S., White, N.J., et Plasmodium falciparum genome-wide scans for positive selection, recombination hot spots and resistance to antimalarial drugs Nature Genetics 2010, 42, pp 268-271 Bennett TN, Paguio, M., Gligorijevic, B., Seudieu, C., Kosar, A. D., Davidson, E., and Roepe, P. D. Novel, rapid, and inexpensive cell-based quantification of antimalarial drug efficacy Antimicrobial Agents Chemother. 2004, 48(5): pp 1807-10 Yuan J, Johnson RL, Huang RL, Wichterman J, Jiang HY, Hayton K, Fidock DA, Wellems TE, Inglese J, Austin CP, Su XZ. […]
Potency is read from the fitted curve at half-maximal effect.

Activity change, negative = inhibition, inactive:
C=CC1=C2C=C(C3CC3)N(Cc3ccco3)C=C2C(=O)C(C)(OC(=O)c2ccco2)C1=O (stereo not given) 4.65%, CC1(C)O[C@@H]2[C@@H](O1)C(c1ccccc1)(c1ccccc1)OP(=O)(O)OC2(c1ccccc1)c1ccccc1 4.61%, COC(=O)C1=C(C(=O)OC)[C@@H]2N(Cc3ccccc3)c3ccccc3[C@@]23C[C@@H](C(=O)OC)N(C(=O)COCc2ccccc2)C3=N1 -2.98%, C=CCN1c2ccccc2[C@]23C[C@@H](C(=O)OC)N(C(=O)C4CCC4)C2=NC(C(=O)OC)=C(C(=O)OC)[C@H]13 -4.07%, C=CCOC(=O)N[C@H](C(C(=O)OC)=C(C)NCc1ccccc1)c1ccc(C)cc1 3.15%, CCCCC1=CC2=CC(=O)C(C)(OC(=O)CC)C(=O)C2=CN1CC(C)C (stereo not given) -4.86%, COC(=O)CC=C[C@@H](C)[C@H](OC)c1cc(F)ccc1Br -5.48%, CCCCc1nc2c(c3c1C[C@H](C)OC3)CN(C(=O)NCCCC(=O)OCC)CC2 -4.83%, COC(=O)C1=C(C(=O)OC)[C@@H]2Nc3ccccc3[C@@]23C[C@@H](C(=O)OC)N=C3N1 -2.42%, COC/C=C/C1=CC2=CC(=O)C(C)(OC(=O)c3cnc4ccccc4n3)C(=O)C2=CN1CCOC (stereo not given) 1.44%, COC(=O)C1=C(C(=O)OC)[C@@H]2Nc3ccccc3[C@@]23C[C@@H](C(=O)OC)N(S(=O)(=O)c2cccs2)C3=N1 -3.66%, COC(=O)CCCC1=CC2=C(c3ccccc3)C(=O)C(C)(OC(=O)C3CCCC3)C(=O)C2=CN1Cc1ccccc1 (stereo not given) -8.81%, CCN1C(=O)N[C@H](c2ccc(Br)cc2)C(C(=O)OC)=C1C -0.655%, COc1ccc([C@]23Cc4cc(OC)c(OC)cc4[C@H](O2)c2c(c4ccccc4oc2=O)O3)cc1 -8.92%, CCCCCCC(=O)Cc1cc(OC)c(OC)cc1C=C(C(=O)OCC)C(=O)OCC 10%, CCN1C(=O)N[C@@H](c2cccc(F)c2)C(C(C)=O)=C1C 3.06%, CCOC(=O)CN1C(=O)N[C@@H](c2cccc(C(F)(F)F)c2)[C@H](C(=O)OC)[C@H]1C -1.24%, COC(=O)CCC(=O)OC1(C)C(=O)C2=CN(CCCCO)C(c3ccc(OC)cc3)=CC2=C(Br)C1=O (stereo not given) 0.227%, CCCCC1=CC2=CC(=O)C(C)(OC(=O)CC)C(=O)C2=CN1CCCCO (stereo not given) -9.39%, COC(=O)[C@]1(C)C=C[C@@H](C)[C@H](c2ccccc2Br)N1C(=O)C(F)(F)F -6.21%, COC(=O)CCC(=O)OC1(C)C(=O)C=C2C=C(C3CC3)N(CCc3ccccn3)C=C2C1=O (stereo not given) -6.4%, COC(=O)CCC(=O)OC1(C)C(=O)C=C2C=C(C3CC3)N(C3CCCCC3)C=C2C1=O (stereo not given) -4.11%, CCCCC1=CC2=C(c3ccco3)C(=O)C(C)(OC(=O)c3ccc(OC)cc3)C(=O)C2=CN1CCc1c[nH]c2ccccc12 (stereo not given) 0.584%, C#CCCOC(=O)N1C2=NC(C(=O)OC)=C(C(=O)OC)[C@@H]3N(CC#CC)c4ccccc4[C@]23C[C@H]1C(=O)OC 0.871%, CCCCC1=CC2=CC(=O)C(C)(OC(=O)CC)C(=O)C2=CN1CCc1c[nH]c2ccccc12 (stereo not given) 3.68%, C[C@H]1Cc2c(COc3ccccc3)nc3c(c2CO1)CN(S(=O)(=O)c1ccc(Cl)c2nonc12)CC3 -4.98%, COC(=O)CCCC1=CC2=CC(=O)C(C)(OC(=O)CCc3ccccc3)C(=O)C2=CO1 (stereo not given) -8.71%, CCCNC(=O)N1C2=NC(C(=O)OC)=C(C(=O)OC)[C@@H]3Nc4ccccc4[C@]23C[C@H]1C(=O)OC 0.327%, CCN1C(=O)N[C@@H](c2cccs2)C(C(C)=O)=C1C 0.965%, COC(=O)C1=C(C(=O)OC)[C@@H]2N(C)c3ccc(OC)cc3[C@@]23C[C@@H](C(=O)OC)N(S(=O)(=O)c2ccc(OC)cc2)C3=N1 -9.81%, CCN(CC)CCCN1C=C2C(=O)C(C)(OC(=O)c3cccs3)C(=O)C=C2C=C1CCCC(=O)OC (stereo not given) -14.1%, COC(=O)CCC(=O)OC1(C)C(=O)C=C2C=C(C3CC3)N(c3ccccc3)C=C2C1=O (stereo not given) -1.58%, C[C@H]1Cc2c(-c3ccccc3)nc3c(c2CO1)CN(C(=O)c1cc(I)ccc1F)CC3 -8.2%, COC(=O)C1=C(C(=O)OC)[C@@H]2Nc3ccccc3[C@@]23C[C@@H](C(=O)OC)N(C(=O)c2ccc(Br)cc2)C3=N1 -5.96%, CCOC(=O)CN1C(=O)N[C@@H](CCc2ccccc2)[C@@H](C(=O)OC)[C@H]1C 2.73%, COC(=O)N[C@@H](c1ccccc1)[C@]1(C(=O)OC)CCCC1=O 6.45%, COC(=O)CCC(=O)OC1(C)C(=O)C2=CN(CCc3c[nH]c4ccccc34)C(c3ccc(OC)cc3)=CC2=C(Br)C1=O (stereo not given) -6.84%, CCCCC1=CC2=CC(=O)C(C)(OC(=O)CC)C(=O)C2=CN1CCc1ccccn1 (stereo not given) 3.34%

Potency, active:
COC(=O)C1=C(C(=O)OC)[C@@H]2N(Cc3ccccc3)c3ccccc3[C@@]23C[C@@H](C(=O)OC)N(S(=O)(=O)c2ccc([N+](=O)[O-])cc2)C3=N1 1.9 µM, COCOc1ccc(OC)cc1C(=O)C=Cc1ccc(OC)c(Br)c1 1.69 µM
